Among the data in ChEMBL document CHEMBL4513216, “Probing the Open Global Health Chemical Diversity Library for Multistage-Active Starting Points for Next-Generation Antimalarials” (ACS Infect Dis, 2020) are INHIBITION values, retold here.

Structures are written as SMILES. The whole screen tested about 69,000 compounds, of which about 8,600 (12%) showed an effect of 50% or more. The sample as a whole holds a higher share of strong results than the screen did.

The test concerns Plasmodium berghei. The test can be described thus: Screen against P. berghei liver stage (PbLuc), transformed with Luciferase, at 10uM. Particulars: tested at 10 uM. The format is functional, HepG2.
Take `CCCc1cc(C(=O)N(Cc2cccnc2)Cc2cccnc2)[nH]n1`: the INHIBITION came out at 6.28%.
The figure for `CN1CCCN(c2nccc(-c3cc(C(=O)O)ccn3)n2)CC1` is 41.4%; for `Cn1nnc2c1C(COCc1ccccn1)CN(Cc1ccoc1)C2` (stereo not given) it is 49.2%.
As for `CN(CCO)C[C@@H]1CN(C(=O)c2cccc(OC(F)F)c2)C[C@@H]1CO`, the figure is 3.19%.
As for `Cc1ccccc1C1CCCN1C(=O)CN1CC2(CCNCC2)OC1=O` (stereo not given), the figure is 50.1%; as for `CC(C)[C@H](NS(C)(=O)=O)C(=O)NCc1cc(-c2ccccc2)n[nH]1`, 33.7%; as for `Cn1ccc2c(-c3cc(N4CCOCC4)ncn3)ccnc21`, -3.96%.
Consider `O=C(c1ccc(Cl)cc1)N1CCn2c(nn(-c3ccc(Cl)cc3)c2=O)C1`, for which the INHIBITION is listed as 35%.
As for `c1cncc(CN2Cc3nccn3CC(Cn3cncn3)C2)c1` (stereo not given), the figure is 5.41%.
On to `Cc1oc(-c2nc(C#N)c(NC(C)(C)C)o2)cc1S(=O)(=O)N1CCCC1`, for which the INHIBITION was found to be 40.1%.
In the case of `CCc1c(O)nc(SCC(=O)Nc2ccccc2)n(C(C)CC)c1=O` (stereo not given), the INHIBITION turned out to be 56.1%.
Turning to `Cc1ccccc1-n1cc(-c2ccnc(N[C@@H](CO)C(C)C)n2)cn1`, the INHIBITION was determined as 8.7%.
Consider `Cc1cc(CN2C[C@@H]3CN(C(=O)c4ccco4)CCO[C@@H]3C2)no1`, for which the INHIBITION amounted to 12%.
The figure for `Cc1ccc(C(=O)NC2CCN(S(C)(=O)=O)CC2)c(=O)[nH]1` is 47.7%; for `CCN1CCN(CC(O)c2ccc(OC(F)(F)F)cc2)CC1` (stereo not given) it is 56.1%; for `COc1ccccc1CNC(=O)c1[nH]ncc1Cl` it is 46.6%.
The figure for `O=C(Nc1cccc(F)c1)C1CCCN1c1nccs1` (stereo not given) is 7.75%; for `OCC1CCCN(Cc2c(C3CCCC3)[nH]c3ncccc23)C1` (stereo not given) it is 69.3%; for `CNS(=O)(=O)CCCn1nnc(-c2ccc(F)c(C)c2)n1` it is -6.51%.
As for `COC[C@@]12CC[C@@H](N3CCOCC3)C[C@H]1CCN(c1ccc(Cl)cn1)C2`, the figure is 16.7%; as for `CC(C)CNC(=O)N1CCC2(CC1)OC(C(N)=O)Cn1ccnc12` (stereo not given), 39.4%.
Take `COc1cc2cc3c(nc2cc1OC)OCCN(Cc1cccs1)C3`: the INHIBITION is on record as -3.94%.
As for `COc1ccccc1C(C)(C)NC(=O)c1ccc(F)c(NC(C)=O)c1`, the figure is -47%; as for `Cc1cnn(CC2CCCN2c2ncnc3ccsc23)c1` (stereo not given), 47.7%; as for `Cc1cc(C(N)=O)ccc1NC(=O)N1CCN(c2cccs2)CC1`, 65.6%.
In the case of `CC(C)c1cc(C(=O)NCCc2nc3c(s2)CCC3)n(C)n1`, the INHIBITION was found to be 89.6%.
As for `CC(C)OCCOCc1cccc(NC(=O)NCc2cnn(C)c2)c1`, the figure is 50.4%.
The figure for `O=C(C[C@@H]1COC[C@H]2CN(Cc3cccnc3)C[C@@H]12)N1CCCC1` is -11.6%; for `CC(C)CCN(C(=O)c1cccc(NC(N)=O)c1)C1CC1` it is 12.4%.
For the compound `Cn1ncc2c1C(COCC1CC1)CN(c1ncc(F)cn1)C2` (stereo not given), the INHIBITION is 7.67%.
As to `Cc1ccc(S(=O)(=O)NC(C)C#N)cc1Br` (stereo not given), the INHIBITION is listed as 4.95%.
On to `COCC(=O)N1CC[C@H]2O[C@@H](C)C[C@H]2C1`, for which the INHIBITION is reported as -1.55%.
As for `O=C(C1CC1)N1CCC(c2nc(O)c3c(n2)CN(C2CCCC2)CC3)C1` (stereo not given), the figure is 5.11%.
The figure for `COc1cc(C(=O)N2CCC(c3n[nH]c(C)n3)CC2)cc(OC)c1C` is 0.914%.
Take `Cc1nc(-c2ccc(C(=O)O)cc2)cc(C2CCCN(C(C)C)C2)n1` (stereo not given): the INHIBITION amounted to 41.2%.
The figure for `CC(=O)N1CCCC(c2ccc(Nc3nc(C)cc(C)n3)cn2)C1` (stereo not given) is 33.5%; for `Cc1csc(C(=O)N2CCC(O)(CN3CCc4ccccc4C3)C2)c1` (stereo not given) it is 76.8%; for `Cc1ncsc1CN1CC[C@H]2OCC[C@@]2(C(=O)N2CCOCC2)C1` it is 11.4%.
The figure for `COc1ccc(CCCN(C)C(=O)c2cc(Cl)c[nH]2)cc1OC` is 16.6%; for `CC(C)N1[C@H](Cn2cncn2)C[C@@H]2CN(Cc3ccsc3)CC[C@@H]21` it is 47.5%.
As to `Cc1csc(C2CCCCN2C(=O)CN(C)C(C)C)n1` (stereo not given), the INHIBITION is on record as -19.9%.
As for `CCOc1ccc(C(=O)NC2CC2)cc1C`, the figure is 57%; as for `CCn1cc(CN2CCC(O)(Cn3ccc4ncccc43)CC2)cn1`, 38.8%.
Consider `CCn1ncc(CN2CCC(O)(Cn3ccc4ncccc43)CC2)c1C`, for which the INHIBITION is 19.6%.
On to `CC(C#N)CSc1ccccc1NCC(=O)Nc1ccc(F)cc1` (stereo not given), for which the INHIBITION was 11.1%.
The figure for `Cc1nc(C(=O)N(C)CC(F)(F)C(F)(F)F)c2ccccn12` is 3.03%.
As to `COCC(=O)N1CCC2(CC1)CCN(Cc1ccccn1)C2=O`, the INHIBITION is 42.1%.
As for `CS(=O)(=O)N1CCOCC2(CN(Cc3ccc(F)cc3)CCO2)C1` (stereo not given), the figure is 57.4%.
As for `Cc1cc(CN2CCN(Cc3ccccc3F)CC2)no1`, the figure is -4.35%; as for `CCCc1noc(C2CC(=O)N(CCN(C)C)C2)n1` (stereo not given), 20.9%; as for `COc1cccc(OC2CN(C(=O)CCn3cnc4ccccc43)C2)c1`, 70%.
The figure for `COc1cccc(CNC(=O)C(C)N2CC(n3nc(C)cc3C)C2)c1` (stereo not given) is 39.8%.
Turning to `CC(O)CN(C(=O)NC1CCN(CC2CCCCC2)CC1)C(C)C` (stereo not given), the INHIBITION worked out at 21.2%.
For `O=C(NC1CCN(c2ncccn2)CC1)c1cc2c(cc1O)CCCC2`, the INHIBITION is 55%.
Regarding `COc1ccc(-c2ccc(C(=O)N3CCOCC3CC(=O)O)o2)cc1` (stereo not given), the INHIBITION is 1.71%.
